From PubChem
Shown are actives, neighbours in structure and some others; about 21% of the full set was active somewhere.
NS1 function inh: qHTS Assay for Inhibitors of Influenza NS1 Protein Function. Potency, µM (top dose mostly 46.1 µM), for the others: at the highest dose activity, positive = more growth. hit rate 0.4% among 270,000; calls by dose curve; note: potency is the fitted concentration of half-maximal effect; actives are rising curves; nearly all actives have a fitted effect of over 50% in size
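S. cerevisiae expressing influenza A NS1, grown in glucose, washed, then diluted 1:100 into pH 6.0 -URA galactose medium with 23 nl compound. Growth recovery read as OD600; NS1-free strain serves as control.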
CHX counter: Cycloheximide Counterscreen for Small Molecule Inhibitors of Shiga Toxin; cell reporter, cycloheximide protein synthesis inhibition counterscreen; max response, %; hit rate 12% among 300,000; AID 2314, 2010; in the data active = max response mostly above about 13%, no sharp cut-off; inactive = mostly below about 14%; note: read at 38.3 µM for the half of the compounds with a filed dose; 0% is about no effect
Sm TGR inh: qHTS Assay for the Inhibitors of Schistosoma Mansoni Peroxiredoxins. Schistosoma mansoni thioredoxin glutathione reductase (TGR), Q962Y6. purified TGR, DTNB reduction, TNB absorbance 405 nm. Potency, µM (top dose mostly 114 µM), for the others: top-dose activity change, negative = inhibition, most hits filed as inhibitors. hit rate 3% among 360,000. AID 485364, 2010; note: potency is the fitted concentration of half-maximal effect; % is set by controls: 0 for no effect and ±100 for the full control effect; nearly all actives have a fitted effect of over 60% in size
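TGR 20 nM + NADPH 100 uM (dispensed conc.), cpd preinc 15 min RT; start with NADPH (500 uM addition) then DTNB (15 mM addition). Kinetic TNB absorbance, 405 nm filter. Four-parameter Hill fit across titration.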
Shiga inhibitor: A qHTS for Small Molecule Inhibitors of Shiga Toxin; inhibition, % at 38.7 µM; Vero cells, Shiga toxin protein synthesis inhibition reporter; hit rate 9.2% among 290,000; AID 2315, 2010; in the data active = inhibition mostly above about 28%, no sharp cut-off; inactive = mostly below about 43%; note: 0% is about no effect
Pf growth 96h: Primary qHTS for delayed death inhibitors of the malarial parasite plastid, 96 hour incubation; P. falciparum luciferase reporter growth, 96 h; Potency, µM (doses to about 28.7 µM), without a hit: top-dose activity change, negative = inhibition, hits mostly inhibitors; hit rate 6.9% among 320,000; note: potency is the fitted concentration of half-maximal effect; % is set by controls: 0 for no effect and ±100 for the full control effect
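Cell-based qHTS: luciferase-tagged P. falciparum in erythrocytes (2% hematocrit, 0.05% parasitemia final) incubated with compounds for 96 hours, 37 C, 5% CO2; luciferase detection reagent then added and luminescence measured.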
Pf growth 48h: Primary qHTS for delayed death inhibitors of the malarial parasite plastid, 48 hour incubation; P. falciparum luciferase growth in erythrocytes, 48 h; Potency, µM (titrated, usually from 28.7 µM), without a hit: at the top dose activity change, negative = inhibition, actives largely listed as inhibitors; hit rate 5.9% among 310,000; AID 504832, 2011; note: potency is the fitted concentration of half-maximal effect; % is set by controls: 0 for no effect and ±100 for the full control effect
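Luciferase-expressing parasites in RBCs, 2% Hct / 0.1% parasitemia final; RPMI 1640 + 0.5% Albumax; 37 C, 5% CO2, one generation; luminescence read-out, lower signal = inhibition.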
Numbers without * were called inactive; u = inconclusive; x = no result shown; + = active, no number; [ ] = dose if it differs, or a comment. Unless noted, calls come from the whole dose curve; as a rule, active = well fitted curve in the direction sought with a large enough effect; inconclusive = small, poorly fitted or top-dose-only effect, or another doubt; inactive = no such curve, though single readings can be large; an effect the other way counts as inactive or inconclusive.

SMILES | NS1 function inh | CHX counter | Sm TGR inh | Shiga inhibitor | Pf growth 96h | Pf growth 48h
COc1cccc(N2CCN(C(=O)c3nc4nc(C)cc(C)n4n3)CC2)c1 | x | 1.2 | -9.9% | -9.7 | 3.8% | -26.7%
CCc1noc(C)c1C(=O)NNC(=O)COc1ccc(C)c(C)c1 | x | x | -11.9% | x | 18.6% | -10.4%
O=C1c2ccccc2S(=O)(=O)N1CC(O)COc1ccc(Br)cc1 (centres undefined) | -13.4% | 28.1* | -1.2% | 33.4 | 244.4% | -2.5%
Nc1c(OCC(=O)O)ccc2cc(S(=O)(=O)O)ccc12 | 8.3% | x | x | x | x | x
COc1ccc(N(Cc2cc(=O)[nH]c3ccccc23)C(C)=O)cc1 | -0.5% | 0.9 | -3.5% | 2.8 | 8.4% | -17.3%
CC(=O)c1cccc(NC(=S)N2CCN(S(=O)(=O)c3ccccc3)CC2)c1 | 15.3% | 9.7* | u | 50.4 | 4.15µM* | u
Cc1ccc(/C=C/C(=O)OCC(=O)N(CC(C)C)c2c(N)n(Cc3ccccc3)c(=O)[nH]c2=O)o1 | x | x | -32.5% | x | -17.8% | u
Cc1ccc(CN2CCSc3ccc(C(=O)NCc4ccccn4)cc32)cc1 | x | 22.4 | 3.7% | 67.7 | u | u
CCOC(=O)C1CCN(C(=O)COC(=O)c2ccc(Br)o2)CC1 | -14.2% | 8.5 | 0.7% | -10.6 | -5.9%[5.75 µM] | 0.9%
O=C(O)CCC(=O)Nc1ccccc1C(=O)NCCc1ccccc1 | 16.3% | 44.8* | -0.6% | 72.6* | 125.5% | 60.3%
Cn1cnc([N+](=O)[O-])c1SCC(=O)O | 0.7% | x | x | x | x | x
CCCNC(=O)NC(=O)CN1C(=O)NC(C)(c2ccc3ccccc3c2)C1=O (centres undefined) | -5.3% | -1.7 | -20.3% | -6.1 | 2.1% | 9.9%
C1CCN(c2c3c(nc4nnnn24)CCCC3)CC1 | -7.6% | 1.0 | -13.2% | -20.0 | 10.4µM* | 5.4%
CCOc1ccc(NC(=O)CN2C(=O)C(c3ccc(Cl)cc3)=NC2(C)C)cc1 | x | x | 0.5% | x | x | x
O=C(Nc1ccc2c(c1)OCCO2)C1CCCN(S(=O)(=O)Cc2ccccc2)C1 (centres undefined) | -4.7% | 55.8* | -4.3% | 71.9* | 0.0% | x
Cc1ccc(-n2ncc(N(C)C)c(Cl)c2=O)cc1 | 18.2% | 28.7* | -31.0% | 54.9* | 146.4% | 288.1%
COc1ccc(OCC(O)CN2CCC(CN3C(=O)c4cccc5cccc(c45)C3=O)CC2)cc1 (centres undefined) | -3.7% | -1.9 | -3.2% | 11.0 | 156.4% | 8.28µM*
CCOc1ccc(-c2nnc(SCC(=O)Oc3ccccc3)o2)cc1 | x | x | -10.1% | x | x | x
COCCn1c(=O)[nH]c2cc(C(=O)OC)ccc2c1=O | 1.6% | 1.5 | 5.5% | -4.1 | u | 41.8%
O=C1NC(=O)c2cc(NC(=O)C3CCCO3)ccc21 (centres undefined) | 7.4% | -3.5 | 10.3% | -9.0 | u | x
CCCCOC(=O)c1ccc(NS(=O)(=O)c2c(C)nc3scc(C)n3c2=O)cc1 | x | x | -7.9% | x | x | x
CC(Cc1cccs1)NC(=S)Nc1ccc(F)cc1 (centres undefined) | -20.5% | 10.3* | -3.4% | 51.3* | 1.0% | -13.8%
CC(C(=O)OCC(=O)c1cccc([N+](=O)[O-])c1)N1C(=O)C2C3CCC(C3)C2C1=O (centres undefined) | 11.5% | -3.5 | 1.7% | -1.8 | u | -4.3%
C/C(=N\NC(=O)c1nnn(-c2nonc2N)c1-c1ccc2c(c1)OCO2)c1ccc(F)cc1 | 12.1% | -3.1 | -5.8% | -5.1 | 4.65µM* | u
Cc1ccc(-n2nc3c(=O)n(CCCC(=O)NCc4ccc(F)cc4)nc(C)c3c2C)cc1 | -1.8% | 7.4 | 1.6% | -8.1 | 12.8% | 8.28µM*
SMILES | NS1 function inh | CHX counter | Sm TGR inh | Shiga inhibitor | Pf growth 96h | Pf growth 48h
CCOC(=O)N1CCN(c2ccc(C(C)=O)cc2F)CC1 | 4.1%[9.22 µM] | 9.4 | -1.3% | 16.6 | u | u
O=C(Nc1nc2nccc(-c3ccccc3)n2n1)C(Cl)(Cl)Cl | 6.0% | -2.3 | -7.9% | 1.7 | 3.5% | 27.8%
CCN(C(=O)C1CCCCC1)c1nnc(-c2cccnc2)s1 | -47.3% | 12.5 | -9.2% | -2.9 | 0.0% | u
COCCn1c(SCC(=O)NC2CCCC2)nnc1-c1ccco1 | -2.9% | -2.5 | 4.8% | 2.0 | u | 8.9%
COc1ccc2c(Cl)c(C(N)=O)sc2c1 | -5.1% | 19.5* | 0.0% | 10.2 | x | 39.5%
Cc1cccc(NS(=O)(=O)c2ccc(-c3cnc(C4CC4)o3)cc2)c1C | -79.1% | -13.3 | 3.4% | -15.0 | 6.57µM* | u
Cc1nc([N+](=O)[O-])c(N2CCN(Cc3ccccc3)CC2)n1Cc1ccccc1 | -0.8% | -4.9 | -1.7% | -13.1 | 16.5µM* | x
Cc1ccc(-n2c(C)c(C)c3c(NCCCO)ncnc32)cc1 | -2.6% | 44.9* | -5.2% | 120.0* | 89.1% | 94.6%
C[C@@H](NC(=O)c1coc(=O)c(Br)c1)c1ccccc1 | -4.4% | 20.2* | 1.3% | 25.6 | -20.8% | -16.3%
Cc1ccc(N2C(=O)[C@@H]3[C@H](C2=O)C2c4ccccc4C=CN2[C@@H]3C(=O)c2ccco2)c(C)c1 (some centres undefined) | -35.9% | 17.8 | u | 15.0 | 15.8% | u
CCCSc1nc(O)c(C(c2ccc(OC)c(O)c2)c2c(O)nc(SCCC)n(C)c2=O)c(=O)n1C | 9.5% | -1.9 | 12.6µM* | -16.1 | -22.8% | -14.5%
CC(=O)c1cccc(NC(=S)N2CCN(S(=O)(=O)c3ccc(F)cc3)CC2)c1 | 21.3% | 19.2* | 5.5% | -0.3 | u | u
COc1ccc(/C=N/Nc2nc3ccccc3s2)cc1O | x | 32.6 | 6.6% | 68.1* | u | 283.8%
COC(=O)[C@H](Cc1ccccc1)NC(=O)N(C)Cc1ccccc1 | 11.7% | 17.9* | 1.9% | 26.7 | -11.1% | 12.1%
CC(=O)OCCCNc1cc(Sc2ccc(C)cc2)c2nonc2c1[N+](=O)[O-] | 1.8% | -2.8 | 8.91µM* | -7.3 | 413.4% | u
CC(C)n1c(=O)c(C=Nc2ccc(Cl)cc2)c(O)n(Cc2ccco2)c1=O | 24.2% | -1.9 | -20.1% | -3.8 | 1.04µM* | 10.4µM*
CC(=O)Oc1ccc(N2C(=O)C3C4C=CC(O4)C3C2=O)cc1 (centres undefined) | -33.1% | -0.2 | 7.08µM* | 26.7 | 10.0% | -5.0%
COc1ccc(/C=N/Nc2nc3ccccc3o2)cc1O | -1.8% | 35.6* | -8.0% | 76.2 | 276.1% | x
COCCn1c(-c2ccc(F)cc2)nc2oc3cc(OC)ccc3c(=O)c2c1=O | -44.8% | -1.9 | -0.6% | -29.1 | -3.3% | u
CNC(=O)Nc1ccccc1F | 2.9% | -5.2 | -21.9% | -21.3 | 37.3% | x
O=C(CN1CCN(CC(=O)Nc2ccccc2F)CC1)Nc1ccc(Cl)c(C(F)(F)F)c1 | x | x | 2.3% | x | x | x
COc1ccc(CCNC(=O)c2ccc(-n3c(C)cc4c3CCC(C)C4)cc2)cc1OC (centres undefined) | x | x | -33.4% | x | x | x
COc1cccc(/C=C2\CCC(C3CCCC3)C2=O)c1 (centres undefined) | -10.9% | 51.2* | 39.8µM* | 83.5* | 40.0% | 58.5%
